{"source": "PubChem BioAssay (Tox21)", "note": "Records with an inconclusive call do not appear. A call without a number means that no potency is given here. Calls of active or inactive are those of the source. Calls come from the whole dose curve; as a rule, active = well fitted cell-killing curve with a large enough effect in the repeat runs; inconclusive = weak or mixed curves, or effect the other way; inactive = flat fitted curve, though single readings scatter.", "data": [{"test": "cAMP Responsive Elements (CRE) small molecule agonists, cell-based qHTS assay: qHTS cell viability counter screen (AID 2060914); note: nearly all actives have a fitted effect of over 50% in size", "conditions": "CRE-bla HEK293T viability, CellTiter-Glo luminescence, 5 h; series mostly up to 92.4 µM", "how_it_was_run": "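Luminescence read-out (CellTiter-Glo, 30 min RT) of ATP-based viability in CRE-bla HEK 293T cells, run in the same wells as the β-lactamase reporter assay after 3 h compound treatment at 37 °C.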", "values": [{"compound": "CC1=CC(=O)CC(C)(C)C1=O", "Potency": "inactive"}, {"compound": "O=[N+]([O-])c1ccc2c(c1)Cc1ccccc1-2", "Potency": "inactive"}, {"compound": "CCCCCCCCOC(=O)c1cc(O)c(O)c(O)c1", "Potency": "inactive"}, {"compound": "O=C(O)CCCCCCC(=O)O", "Potency": "inactive"}, {"compound": "C=CCCCCCCCCCCCC", "Potency": "inactive"}, {"compound": "Cc1c[nH]c2ccccc12", "Potency": "inactive"}, {"compound": "CCCCCCOC(=O)CCCCC(=O)OCCCCCC", "Potency": "inactive"}, {"compound": "CC(C)(C)C(=O)OCOC(=O)C1N2C(=O)CC2S(=O)(=O)C1(C)C", "note": "(stereo not given)", "Potency": "inactive"}, {"compound": "O=C(Nc1ccc(Oc2ccc(Cl)cc2)c(Cl)c1)c1cc(I)cc(I)c1O", "Potency": "inactive"}, {"compound": "O=C(O)CN(CCOCCOCCN(CC(=O)O)CC(=O)O)CC(=O)O", "activity change, negative = cytotoxicity": "-3.94% [at 0.349 µM] (inactive)"}, {"compound": "CC(CNC1CCCCC1)OC(=O)c1ccccc1", "note": "(stereo not given)", "Potency": "inactive"}, {"compound": "CC(C)Cn1cnc2c1c(=O)n(C)c(=O)n2C", "Potency": "inactive"}, {"compound": "CC(=O)CC(C)(C)C1CCCCC1", "Potency": "inactive"}, {"compound": "CC(CN(CCN(CC(C)OCCO)CC(C)OCCO)CC(C)OCCO)OCCO", "note": "(stereo not given)", "Potency": "inactive"}, {"compound": "N#Cc1c(F)cccc1F", "Potency": "inactive"}, {"compound": "NCc1ccc(S(N)(=O)=O)cc1", "Potency": "inactive"}, {"compound": "CN1CC[C@H](c2c(O)cc(O)c3c(=O)cc(-c4ccccc4Cl)oc23)[C@H](O)C1", "Potency": "inactive"}, {"compound": "CCCCCCCCCCCCCCCCCCCl", "activity change, negative = cytotoxicity": "-6.8% [at 8.39 µM] (inactive)"}, {"compound": "[O]=[Mo](=[O])=[O]", "activity change, negative = cytotoxicity": "-14.6% [at 18.9 µM] (inactive)"}, {"compound": "CC(N=C(NC#N)Nc1ccncc1)C(C)(C)C", "note": "(stereo not given)", "Potency": "inactive"}, {"compound": "CCCCCC=CCC=CCCCCCCCC(=O)OCC", "Potency": "inactive"}, {"compound": "CO/N=C(/C(=O)N[C@@H]1C(=O)N2C(C(=O)O)=C(Cn3nnc(C)n3)CS[C@H]12)c1csc(N)n1", "Potency": "inactive"}, {"compound": "CCN(CC)CCOc1ccc(/C(=C(\\Cl)c2ccccc2)c2ccccc2)cc1", "Potency": "inactive"}, {"compound": "O=CC=C(c1ccccc1)c1ccccc1", "Potency": "inactive"}, {"compound": "c1ccc2c(c1)CCCC2C1=NCCN1", "note": "(stereo not given)", "Potency": "inactive"}, {"compound": "C=C1CC[C@H](O)CC1=C/C=C1\\CCC[C@]2(C)[C@@H]([C@H](C)/C=C/[C@H](C)C(C)C)CC[C@@H]12", "Potency": "inactive"}, {"compound": "O=Cc1ccc([N+](=O)[O-])cc1", "Potency": "inactive"}, {"compound": "C=Cc1ccc(C)cc1", "Potency": "inactive"}, {"compound": "CCCCCCCCCCCCC(=O)O", "Potency": "inactive"}, {"compound": "NC1CCN(c2nc3c(cc2F)c(=O)c(C(=O)O)cn3-c2ccc(F)cc2F)C1", "note": "(stereo not given)", "Potency": "inactive"}, {"compound": "C=C[C@](C)(O)CC[C@@H]1[C@@]2(C)CCCC(C)(C)[C@@H]2CC[C@@]1(C)O", "Potency": "inactive"}, {"compound": "CCOC(=O)c1ccc(O)c(O)c1", "Potency": "inactive"}, {"compound": "COc1ccc2c(c1)c(CC(=O)O)c(C)n2C(=O)c1ccc(Cl)cc1", "Potency": "inactive"}, {"compound": "COC(=O)C1=C(C)NC(C)=C(C(=O)OCCCN2CCC(c3ccccc3)(c3ccccc3)CC2)C1c1cccc([N+](=O)[O-])c1", "note": "(stereo not given)", "Potency": "inactive"}, {"compound": "CCC(C)(C)C1CCC(OC)CC1", "note": "(stereo not given)", "Potency": "inactive"}, {"compound": "C=CC/C=C/C", "Potency": "inactive"}, {"compound": "CN1CN(C)CN(C)C1", "Potency": "inactive"}, {"compound": "Cc1nn(C)c(Oc2ccccc2)c1/C=N/OCc1ccc(C(=O)OC(C)(C)C)cc1", "Potency": "inactive"}, {"compound": "O=C(O)c1cc(O)c2ccccc2c1O", "Potency": "inactive"}, {"compound": "FB(F)F", "Potency": "inactive"}]}]}
